Source: PubChem BioAssay (NCATS)
Records with an inconclusive call do not appear. Calls of active or inactive are those of the source. Calls come from the whole dose curve; as a rule, active = well fitted cell-killing curve with a large enough effect; inconclusive = small, poorly fitted or top-dose-only effect, or effect the other way; inactive = no such curve, though single readings can be large or run the other way. Positions of bridges follow the written chain, without caps; N, C: chain ends. Non-standard residues stand in square brackets, D forms with d. Residues, ends and D or L forms follow the SMILES beside them. ξ: configuration not given here. *: point of attachment. Octanoyl(6-Me) = CCC(C)CCCCC(=O)*; ξThr(3R) = C[C@@H](O)C(N)C(=O)O; dDab = NCC[C@@H](N)C(=O)O; Dab = NCC[C@H](N)C(=O)O

Test: Quantitative High-Throughput drug screen in 47 multiple myeloma cell lines against the NCATS MIPE library collection: KMS27_JCRB cell viability assay (AID 1918970); note: nearly all actives have a fitted effect of over 30% in size
Settings: KMS27 myeloma cells, CellTiter-Glo ATP viability, 48 h; viability (% of DMSO): at 45.8 µM (top of the series)
Text: PI: Beverly A. Mock Ph.D.
Laboratory of Cancer Biology and Genetics,
Center for Cancer Research, National Cancer Institute,
National Institute of Health, Bethesda, Maryland
Drug resistance and disease progression are common in multiple myeloma (MM) patients, underscoring the need for new therapeutic combinations. […] We hypothesized that effective combinations would reduce MYC expression and enhance p16 activity. […] These preclinical data identify potentially useful drug combinations for evaluation in drug-resistant MM and reveal potential mechanisms of combined drug sensitivity.
Described herein is the primary MIPE qHTS used to cherrypick compounds. Validated compounds were then further tested for potential synergistic activiy.
[1] Peat TJ, Gaikwad SM, Dubois W, Gyabaah-Kessie N, Zhang S, Gorjifard S, Phyo Z, Andres M, Hughitt VK, Simpson RM, Miller MA, Girvin AT, Taylor A, Williams D, D'Antonio N, Zhang Y, Rajagopalan A, Flietner E, Wilson K, Zhang X, Shinn P, Klumpp-Thomas C, McKnight C, Itkin Z, Chen L, Kazandijian D, Zhang J, Michalowski AM, Simmons JK, Keats J, Thomas CJ, Mock BA. Drug combinations identified by high-throughput screening promote cell cycle transition and upregulate Smad pathways in myeloma. […] Epub 2023 Jun 24. PMID: 37356470; PMCID: PMC10408729.
SEQUENCE No. (e.g., 1, 2, 3, etc.); […] (e.g., Cells, Incubation, Reagent, etc.); VALUE and DESCRIPTION.
1; Cells; 5 uL; white, solid bottom 1536-well Greiner assay plate.
2; Compounds; 23 nL; Kalypsis pin tool (Wako USA) equipped with a 1536-well pin head to transfer to the assay plates.
3; Incubation; 48 hours; 37C incubation.
4; Reagent;5uL; CellTiter Glo (Promega).
5; Detector; 425V; Luminescence; Viewlux PerkinElmer.
NOTES (numbers refer to Sequence numbers above)
1. The cell-based screening methods employed in this study were like those previously published. Briefly, the corresponding myeloma cell lines were screened in 1,536-well plates with 500 cells, 5-uL per well for inhibition of cell viability (assessed by measuring ATP levels with CellTiterGlo).
2. NCATS MIPE 4.0 library of approved and investigational drugs were added using the Kalypsis pin tool. Wells treated with DMSO only for 100% viability and media only wells for 0% viability were used as controls.
3. The assay plates were covered and incubated for 48 hours in a 37C, 5% CO2 incubator with controlled humidity.
4. After 48 hours, CellTilter-GloTM luminescent substrate mix (Promega) reagent was added to the assay plate and plates we incubated for 5 min at room temperature.
5. Signal was measured as median relative luminescence units on a ViewLux (PerkinElmer) multiplate reader.
[1] Heske CM, Davis MI, Baumgart JT, Wilson K, Gormally MV, Chen L, Zhang X, Ceribelli M, Duveau DY, Guha R, Ferrer M, Arnaldez FI, Ji J, Tran HL, Zhang Y, Mendoza A, Helman LJ, Thomas CJ. Matrix Screen Identifies Synergistic Combination of PARP Inhibitors and Nicotinamide Phosphoribosyltransferase (NAMPT) Inhibitors in Ewing Sarcoma. Clin Cancer Res. 2017 Dec 1;23(23):7301-7311. doi: 10.1158/1078-0432.CCR-17-1121. Epub 2017 Sep 12. PMID: 28899971; PMCID: PMC6636827.
Potency is the fitted concentration of half-maximal effect.

Row | Compound | Potency | viability (% of DMSO)
1 | COc1cccc2c1C(=O)c1c(O)c3c(c(O)c1C2=O)C[C@@](O)(C(C)=O)C[C@H]3O[C@H]1C[C@H](N)[C@H](O)[C@H](C)O1 | 37.2 nM (active) | –
2 | C=CC(=O)Nc1ccc2ncnc(Nc3ccc(OCc4cccc(F)c4)c(Cl)c3)c2c1 | – | 70.4% (active)
3 | CCNC(=O)Nc1ccc(-c2nc3c(c(N4CCOC[C@H]4C)n2)CCN(C2COC2)C3)cc1 | 590 nM (active) | –
4 | CCOC(=O)N1CCN([N+]([O-])=NOc2ccc([N+](=O)[O-])cc2[N+](=O)[O-])CC1 | 4180 nM (active) | –
5 | CN(CC(=O)N(Cc1ccc(C2CCCCC2)cc1)c1ccc(C(=O)O)c(O)c1)S(=O)(=O)c1c(F)c(F)c(F)c(F)c1F | 3320 nM (active) | –
6 | CCn1c(=O)c2c(nc(C=Cc3ccc(OC)c(OC)c3)n2C)n(CC)c1=O | 11800 nM (active) | –
7 | OCCN1C[C@H](O)[C@@H](O)[C@H](O)[C@@H]1CO | inactive | –
8 | N#CNC(=NCCCCCCOc1ccc(Cl)cc1)Nc1ccncc1 | 1 nM (active) | –
9 | Cc1noc(-c2ccc(CSCCC(=O)O)cc2)c1NC(=O)OC(C)c1ccccc1Cl (stereo not given) | inactive | –
10 | COc1ccc(CCC(=O)c2c(O)cc(O[C@@H]3O[C@H](CO)[C@@H](O)[C@H](O)[C@@H]3O[C@@H]3O[C@@H](C)[C@H](O)[C@@H](O)[C@@H]3O)cc2O)cc1O | inactive | –
11 | CC(Oc1ccc(O)cc1)(P(=O)(O)O)P(=O)(O)O | inactive | –
12 | N#Cc1c(C2CCNCC2)cc(-c2c(O)cccc2OCC2CC2)nc1N | 418 nM (active) | –
13 | O=C1NC(=O)C(=Cc2ccc3nccc(-c4ccncc4)c3c2)S1 | 29.6 nM (active) | –
14 | C=C(C)[C@@H]1CC[C@]2(C)CC[C@]3(C)[C@H](CC[C@@H]4[C@@]5(C)CC[C@H](O)C(C)(C)[C@H]5CC[C@]43C)[C@@H]12 | inactive | –
15 | COc1cc(OC)cc(-c2ccc3ncc4ccc(=O)n(-c5ccc(N6CCNCC6)c(C(F)(F)F)c5)c4c3c2)c1 | 1660 nM (active) | –
16 | C[C@H](CCC(=O)O)[C@H]1CC[C@H]2[C@@H]3[C@H](O)C[C@@H]4C[C@H](O)CC[C@]4(C)[C@@H]3CC[C@]12C | inactive | –
17 | C=CC[C@@H]1C=C(C)C[C@H](C)C[C@H](OC)[C@H]2O[C@@](O)(C(=O)C(=O)N3CCCC[C@H]3C(=O)O[C@H](C(C)=C[C@@H]3CC[C@H](O)[C@H](OC)C3)[C@@H](C)[C@@H](O)CC1=O)[C@@H](C)C[C@@H]2OC | 743 nM (active) | –
18 | FC(F)c1nc2ccccc2n1-c1nc(N2CCOCC2)nc(N2CCOCC2)n1 | 105 nM (active) | –
19 | O=C1c2cccc(O)c2C(=O)c2c(O)cc(CO)cc21 | inactive | –
20 | O=C(C=Cc1ccc(CN(CCO)CCc2c[nH]c3ccccc23)cc1)NO | 105 nM (active) | –

Row | Compound | Potency | viability (% of DMSO)
21 | CC1=C(C(=O)Nc2cc3cn[nH]c3cc2F)C(c2ccc(Cl)cc2F)N=C(c2ccnc(Cl)c2)N1 (stereo not given) | 29600 nM (active) | –
22 | CN(C)c1ccc2cc(C(=O)N[C@@H](CCCN=C(N)CCl)C(=O)NCc3ccccc3)ccc2c1 | 1480 nM (active) | –
23 | CCC(C(=O)O)C1CCC(C)C(C(C)C(O)C(C)C(=O)C(CC)C2OC3(C=CC(O)[C@@]4(CC[C@](C)(C5CC[C@@](O)(CC)C(C)O5)O4)O3)C(C)CC2C)O1 (stereo not given in full) | 743 nM (active) | –
24 | CC[C@H]1OC(=O)[C@H](C)[C@@H](O[C@H]2C[C@@](C)(OC)[C@@H](O)[C@H](C)O2)[C@H](C)[C@@H](O[C@@H]2O[C@@H](C)C[C@H](N(C)C)[C@@H]2O)[C@](C)(O)C[C@@H](C)C(=O)[C@H](C)[C@@H](O)[C@]1(C)O | inactive | –
25 | C#CCC(Cc1cnc2nc(N)nc(N)c2n1)c1ccc(C(=O)N[C@@H](CCC(=O)O)C(=O)O)cc1 (stereo not given in full) | inactive | –
26 | C=CCNC1=C2C[C@@H](C)C[C@H](OC)[C@@H](O)[C@@H](C)C=C(C)[C@H](OC(N)=O)[C@@H](OC)C=CC=C(C)C(=O)NC(=CC1=O)C2=O | 105 nM (active) | –
27 | CC(C)N(CC[C@H](c1ccccc1)c1cc(CO)ccc1O)C(C)C | inactive | –
28 | CCN(CC)Cc1ccc2cc(COC(=O)Nc3ccc(C(=O)NO)cc3)ccc2c1 | 235 nM (active) | –
29 | C[N+](C)([O-])CCNc1ccc(NCC[N+](C)(C)[O-])c2c1C(=O)c1c(O)ccc(O)c1C2=O | inactive | –
30 | CCC(C)CCCCC(=O)N[C@@H](CCN)C(=O)NC(C(=O)N[C@H](CCN)C(=O)N[C@@H]1CCNC(=O)C([C@@H](C)O)NC(=O)[C@@H](CCN)NC(=O)[C@@H](CCN)NC(=O)[C@@H](CC(C)C)NC(=O)[C@H](Cc2ccccc2)NC(=O)[C@H](CCN)NC1=O)[C@@H](C)O (stereo partly drawn) ({Octanoyl(6-Me)}-[Dab][ξThr(3R)][dDab][dDab][Dab]F[dL][dDab][dDab][ξThr(3R)]; lactam 4-C) | inactive | –
31 | C=CC1=C(C(=O)O)N2C(=O)[C@@H](NC(=O)C(=NO)c3csc(N)n3)[C@H]2SC1 | inactive | –
32 | Cn1cc(C2=C(c3c4n(c5ccccc35)CCC(CN)C4)C(=O)NC2=O)c2ccccc21 (stereo not given) | 8330 nM (active) | –
33 | C=C[C@@H]1CN2CCC1C[C@H]2[C@H](O)c1ccnc2ccc(OC)cc12 (stereo not given in full) | inactive | –
34 | C[C@H]1C[C@H]2[C@@H]3CCC4=CC(=O)C=C[C@]4(C)[C@@H]3C(=O)C[C@]2(C)[C@@]1(O)C(=O)CO | inactive | –
35 | O=C(Nc1cc2cc[nH]c2cn1)c1ccccc1 | 13200 nM (active) | –
36 | C=C(C)[C@@H]1CC[C@]2(C(=O)O)CC[C@]3(C)[C@H](CC[C@@H]4[C@@]5(C)CC[C@H](O)C(C)(C)[C@@H]5CC[C@]43C)[C@@H]12 | inactive | –
37 | CC(C)C[C@H](NC(=O)[C@@H](NC(=O)c1cccc(-c2ccccc2)n1)[C@@H](C)O)B(O)O | 23.5 nM (active) | –
38 | Cn1cc(C=CC(=O)c2cccc(F)c2)cc1C=CC(=O)NO | 14800 nM (active) | –
39 | Nc1nc2c(c(=O)[nH]1)N(C=O)[C@H](CNc1ccc(C(=O)N[C@@H](CCC(=O)O)C(=O)O)cc1)CN2 | inactive | –
40 | CC(O)(C#Cc1ccc2c(c1)N(c1nc(N)ncc1Cl)CC2)c1nccs1 (stereo not given) | 20900 nM (active) | –
